From PubChem BioAssay (NCATS)
Several values for one entry are separate records, joined by “and”; a condition that tells them apart may be missing. Equal entries are not always repeated. Results filed as inconclusive are left out. Values without a mark were called inactive. Activity calls are given as the source filed them. Unless noted, calls come from the whole dose curve.

test: qHTS assay for small molecule activators of the p53 signaling pathway (AID 651743; active = well fitted activation curve with a large enough effect in the signal ratio, not every such curve was filed as active; the % refers to the signal ratio; note: potency is the fitted concentration of half-maximal effect; for activation: % of control where 0% means no effect); settings: HCT-116 p53RE-bla, beta-lactamase FRET ratio, 16 h; activation: active compounds read high
In short: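 Reporter: beta-lactamase driven by p53 response elements, stably integrated in HCT-116 cells. Cells seeded at 4,000/well, 5 h preincubation, compound (DMSO) 16 h at 37 C; B/G FRET substrate 2 h RT; fluorescence intensity read.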

Row | Structure (SMILES) | activation | Potency
1 | COc1ccc(CCN(C)CCCC(C#N)(c2ccc(OC)c(OC)c2)C(C)C)cc1OC (stereo not drawn) | -2.6% | 
2 | Cn1c(=O)c2c(ncn2C)n(C)c1=O | -3.61% and -3.49% | 
3 | O=C(Nc1ccc([N+](=O)[O-])cc1Cl)c1cc(Cl)ccc1O |  | 0.891 µM (active)
4 | Cc1cn([C@H]2C[C@H](N=[N+]=[N-])[C@@H](CO)O2)c(=O)[nH]c1=O | 7.41% and -3.71% | 
5 | Nc1ccn([C@H]2CC[C@@H](CO)O2)c(=O)n1 | -0.413% and 2.91% | 
6 | CC(C)Cc1ccc(C(C)C(=O)O)cc1 (stereo not drawn) | -2.52% | 
7 | Nc1c2c(nc3ccccc13)CCCC2 | 1% | 
8 | C[C@](N)(Cc1ccc(O)c(O)c1)C(=O)O | -5.22% | 
9 | COc1ccc2[nH]cc(CCNC(C)=O)c2c1 | -4% and -3.68% and -2.3% | 
10 | COc1ccc2c(c1)c(CC(=O)O)c(C)n2C(=O)c1ccc(Cl)cc1 | -7.78% and -10.3% | 
11 | NCCS(=O)(=O)O | -1.87% | 
12 | O=c1c(-c2ccc(O)cc2)coc2cc(O)cc(O)c12 | 12.7% and 14.1% | 
13 | CCC1(c2ccccc2)C(=O)NCNC1=O | -3.22% and -3.23% | 
14 | Cn1c(=O)c2[nH]cnc2n(C)c1=O | 0.514% | 
15 | O=C(CCCN1CCC(O)(c2ccc(Cl)cc2)CC1)c1ccc(F)cc1 | 0.976% | 
16 | CC(C)(Oc1ccc(C2CC2(Cl)Cl)cc1)C(=O)O (stereo not drawn) | -1.02% | 
17 | NS(=O)(=O)c1cc2c(cc1Cl)NCNS2(=O)=O | -0.393% and 4.88% | 
18 | CCOC(=O)C(C)(C)Oc1ccc(Cl)cc1 | 3.33% | 

test: qHTS assay for small molecule activators of the nuclear factor-kappa B (NF-kB) signaling pathway (AID 651749; active = well fitted activation curve with a large enough effect in the signal ratio; the % refers to the signal ratio; note: % of control where 0% means no effect); settings: NF-kB-bla ME-180 cells, beta-lactamase FRET ratio, 16 h; active compounds read high
In short: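 NF-kB-bla ME-180 cells, 2,000/well; 23 nL compound or DMSO pinned; 16 hr, 37C/5% CO2; beta-lactamase FRET read-out.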

Row | Structure (SMILES) | activation
19 | CC#C[C@]1(O)CC[C@H]2[C@@H]3CCC4=CC(=O)CCC4=C3[C@@H](c3ccc(N(C)C)cc3)C[C@@]21C | 4.11%
20 | Clc1ccc(C(c2ccccc2Cl)C(Cl)Cl)cc1 (stereo not drawn) | 2.3%
21 | O=C(Nc1ccc([N+](=O)[O-])cc1Cl)c1cc(Cl)ccc1O | -2.6%
22 | Cc1cn([C@H]2C[C@H](N=[N+]=[N-])[C@@H](CO)O2)c(=O)[nH]c1=O | 0.977% and -0.0662%
23 | Nc1ccn([C@H]2CC[C@@H](CO)O2)c(=O)n1 | -0.557% and 0.274%
24 | CC(C)Cc1ccc(C(C)C(=O)O)cc1 (stereo not drawn) | -1.23%
25 | C[C@](N)(Cc1ccc(O)c(O)c1)C(=O)O | 0.934%
26 | COc1cc2c(c(OC)c1OC)-c1ccc(OC)c(=O)cc1[C@@H](NC(C)=O)CC2 | 2.95% and 1.58% and 1.39%
27 | COc1ccc2[nH]cc(CCNC(C)=O)c2c1 | -0.27% and 0.655% and 0.179%
28 | O=c1c(-c2ccc(O)cc2)coc2cc(O)cc(O)c12 | 3.3% and 4.88%
29 | CCC1(c2ccccc2)C(=O)NCNC1=O | 0.499% and -0.837%
30 | Cn1c(=O)c2[nH]cnc2n(C)c1=O | 0.41%
31 | CC(C)(Oc1ccc(C2CC2(Cl)Cl)cc1)C(=O)O (stereo not drawn) | 1.65%
32 | CCOC(=O)C(C)(C)Oc1ccc(Cl)cc1 | -3.61%
33 | N[C@@H](Cc1c[nH]c2ccc(O)cc12)C(=O)O | 0.166%
34 | Cc1ccc(-c2cc(C(F)(F)F)nn2-c2ccc(S(N)(=O)=O)cc2)cc1 | -1.1%
35 | Cn1cnc2c1c(=O)[nH]c(=O)n2C | -2.65%

test: qHTS assay for small molecule disruptors of the mitochondrial membrane potential - 1 hr assay (AID 651754); settings: series mostly up to 92.2 µM; note: nearly all actives have a fitted effect of over 35% in size; note: potency is the fitted concentration of half-maximal effect
In short: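 Read-out: dye fluorescence at 490 nm ex/535 nm em (monomers) and 540 nm ex/590 nm em (aggregates) in HepG2 cells. Compound exposure 1 hr at 37C, followed by 30 min dye loading.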

Row | Structure (SMILES) | Potency
36 | Clc1ccc(C(c2ccccc2Cl)C(Cl)Cl)cc1 (stereo not drawn) | 29.8 µM (active)
37 | CC(C)NCC(O)c1ccc(O)c(O)c1 (stereo not drawn) | inactive
38 | COc1cc2c(c(OC)c1OC)-c1ccc(OC)c(=O)cc1[C@@H](NC(C)=O)CC2 | inactive
39 | NCCS(=O)(=O)O | inactive
40 | O=c1c(-c2ccc(O)cc2)coc2cc(O)cc(O)c12 | 5.96 µM (active)
41 | Cc1ccc(-c2cc(C(F)(F)F)nn2-c2ccc(S(N)(=O)=O)cc2)cc1 | 42.2 µM (active)

test: qHTS assay for small molecule disruptors of the mitochondrial membrane potential - 5 hr assay (AID 651755); settings: JC-1-type ratio dye; series mostly up to 92.2 µM; note: nearly all actives have a fitted effect of over 40% in size; note: potency is the fitted concentration of half-maximal effect
In short: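 Read-out: ratiometric Mito-MPS fluorescence, green monomer (ex 490/em 535) vs red mitochondrial aggregate (ex 540/em 590). HepG2 cells treated 5 hr at 37C before 30 min dye loading.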

Row | Structure (SMILES) | Potency
42 | Clc1ccc(C(c2ccccc2Cl)C(Cl)Cl)cc1 (stereo not drawn) | 37.6 µM (active)
43 | CC(C)NCC(O)c1ccc(O)c(O)c1 (stereo not drawn) | inactive
44 | COc1cc2c(c(OC)c1OC)-c1ccc(OC)c(=O)cc1[C@@H](NC(C)=O)CC2 | inactive
45 | NCCS(=O)(=O)O | inactive
46 | O=c1c(-c2ccc(O)cc2)coc2cc(O)cc(O)c12 | 7.5 µM (active)
47 | N[C@@H](Cc1c[nH]c2ccc(O)cc12)C(=O)O | inactive
48 | Cc1ccc(-c2cc(C(F)(F)F)nn2-c2ccc(S(N)(=O)=O)cc2)cc1 | 42.2 µM (active)
